According to PubChem BioAssay (NCI):
Compounds without any hit were thinned out: in the full panel of roughly 79,000, 15% have a hit. A number with no mark means an inactive call. The source made the active and inactive calls. Rule as the data show it: active = growth inhibition above about 70%; inactive = the rest.

What was measured:
[1] = NCI Yeast Anticancer Drug Screen. Data for the mec2-1 strain (AID 157); details: S. cerevisiae mec2-1 strain, active compounds read high
Summary of the method: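 mec2-1 yeast strain, carrying an alteration in DNA damage repair or cell cycle control, was exposed to compounds; growth inhibition was measured relative to vehicle-treated controls.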

[2] = NCI Yeast Anticancer Drug Screen. Data for the rad14 strain (AID 159);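 also: 0% = growth of vehicle-treated control cultures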; details: S. cerevisiae rad14 strain growth inhibition, active compounds read high
Summary of the method: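 A mutant yeast strain defective in DNA damage repair is treated with compound; inhibition of its growth is scored against untreated, vehicle-exposed cultures.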

[3] = NCI Yeast Anticancer Drug Screen. Data for the sgs1 mgt1 strain (AID 161);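 also: 0% = growth of cultures given vehicle only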; details: S. cerevisiae sgs1 mgt1 strain, active compounds read high
Summary of the method: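 Growth of a repair-deficient yeast mutant was monitored after compound treatment and expressed as inhibition relative to vehicle-treated cultures.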

[4] = NCI Yeast Anticancer Drug Screen. Data for the CLN2oe strain (AID 163);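 also: 0% = growth of vehicle-only control cultures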; details: S. cerevisiae CLN2oe strain, active compounds read high
Summary of the method: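 Yeast cells carrying a defined cell-cycle control alteration were exposed to test compounds. Growth inhibition was scored against vehicle-treated control cultures.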

[5] = NCI Yeast Anticancer Drug Screen. Data for the cln2 rad14 strain (AID 165);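 also: 0% = growth equal to vehicle treated cultures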; details: S. cerevisiae cln2 rad14 strain, active compounds read high
Summary of the method: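 Yeast carrying cln2 and rad14 alterations (cell cycle control and DNA damage repair) were exposed to compounds. Growth inhibition was measured against vehicle-treated controls.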

[6] = NCI Yeast Anticancer Drug Screen. Data for the bub3 strain (AID 167); details: S. cerevisiae bub3 mutant strain, active compounds read high
Summary of the method: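 Steps: expose the mutant yeast strain to compound; grow alongside vehicle-treated cultures; measure growth; express inhibition against the vehicle cultures.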

[7] = NCI Yeast Anticancer Drug Screen. Data for the wt2 strain (AID 169);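 also: 0% = growth of vehicle-treated yeast cultures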; details: S. cerevisiae wt2 strain growth inhibition, active compounds read high
Summary of the method: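 Yeast cells were exposed to test compounds, and growth inhibition was measured relative to vehicle-treated controls.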

[8] = NCI Yeast Anticancer Drug Screen. Data for the sgs1 strain (AID 173);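 also: 0% = growth of vehicle-only control cultures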; details: S. cerevisiae sgs1 mutant, active compounds read high
Summary of the method: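 Yeast mutant strains carrying defined defects in DNA damage repair or cell cycle control were exposed to test compounds. Growth inhibition was scored against vehicle-treated controls.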

[9] = NCI Yeast Anticancer Drug Screen. Data for the mlh1 rad18 strain (AID 175); details: S. cerevisiae mlh1 rad18 strain growth inhibition, active compounds read high
Summary of the method: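 Growth inhibition of the yeast strain was measured after compound exposure and expressed relative to vehicle-treated controls. The strain carries defined defects in DNA damage repair.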

[10] = NCI Yeast Anticancer Drug Screen. Data for the rad18 strain (AID 177); details: S. cerevisiae rad18 mutant growth inhibition, active compounds read high
Summary of the method: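 Yeast carrying a defined DNA damage repair alteration were exposed to compounds. Growth inhibition was expressed relative to vehicle-treated controls.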

[11] = NCI Yeast Anticancer Drug Screen. Data for the wt1 strain (AID 149);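 also: 0% = growth of vehicle-treated wt1 cultures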; details: S. cerevisiae wt1 strain (SPY 50644) growth inhibition, active compounds read high
Summary of the method: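 Compounds are added to wt1 yeast cultures. Growth is then measured. Inhibition is expressed relative to vehicle-treated controls.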

[12] = NCI Yeast Anticancer Drug Screen. Data for the rad50EPP+ strain (AID 151);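 also: 0% = growth of vehicle-treated control cultures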; details: S. cerevisiae rad50 mutant strain, active compounds read high
Summary of the method: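 Yeast strain carrying rad50 alteration (rad50EPP+) exposed to compounds; growth inhibition measured relative to vehicle-treated controls.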

[13] = NCI Yeast Anticancer Drug Screen. Data for the mgt1 strain (AID 153); details: S. cerevisiae mgt1 mutant growth inhibition, active compounds read high
Summary of the method: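 Yeast mgt1 strain (DNA repair/cell-cycle alteration panel) exposed to compounds; growth inhibition measured relative to vehicle-treated controls.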

[14] = NCI Yeast Anticancer Drug Screen. Data for the rad50 strain (AID 155);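 also: 0% = growth of vehicle-only cultures of the same strain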; details: S. cerevisiae rad50 strain growth inhibition, active compounds read high
Summary of the method: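 Inhibition values express reduced yeast growth in compound-treated cultures relative to vehicle-treated controls.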

[15] = NCI Yeast Anticancer Drug Screen. Data for the mlh1 strain (AID 171);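 also: 0% = growth of vehicle-treated control cultures of the same strain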; details: S. cerevisiae mlh1 strain growth inhibition, active compounds read high
Summary of the method: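 Yeast carrying a defined genetic alteration in DNA damage repair or cell cycle control were exposed to test compounds. Growth inhibition was measured relative to vehicle-treated controls.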

[16] = at 5.0 µM (retest, dose inferred, filed as 0.5)
[17] = at 50.0 µM (retest, dose inferred, filed as 5.0)

In the case of `[Cl][Pt+2][Cl].[NH-]CC1(C[NH-])CCCCC1`, the growth inhibition ([1]; at 100.0 µM) is reported as 98% (active), the growth inhibition ([2]; at 1.2 µM) is reported as -29% and the growth inhibition ([2]; at 3.7 µM) is reported as 6%. For the same compound, the growth inhibition ([2]; at 11.0 µM) was 96% (active), the growth inhibition ([2]; at 33.0 µM) was 98% (active) and the growth inhibition ([2]; at 100.0 µM) was 98% (active). The growth inhibition [3, 16] was 53%, the growth inhibition [3, 17] was 100% (active) and the growth inhibition ([3]; at 50.0 µM) was 92.7% (active). For the same compound, the growth inhibition ([4]; at 1.2 µM) was -5%, the growth inhibition ([4]; at 3.7 µM) was 14% and the growth inhibition ([4]; at 11.0 µM) was 62%. The growth inhibition ([4]; at 33.0 µM) was 98% (active), the growth inhibition ([4]; at 100.0 µM) was 98% (active) and the growth inhibition [5, 16] was 43%. The growth inhibition [5, 17] was 100% (active), the growth inhibition ([5]; at 50.0 µM) was 69.5% and the growth inhibition ([6]; at 1.2 µM) was -42%. The growth inhibition ([6]; at 3.7 µM) was 23%, the growth inhibition [6, 16] was 45% and the growth inhibition ([6]; at 11.0 µM) was 97% (active). The growth inhibition ([6]; at 33.0 µM) was 99% (active), the growth inhibition [6, 17] was 100% (active) and the growth inhibition ([6]; at 50.0 µM) was 91.7% (active). The growth inhibition ([6]; at 100.0 µM) was 98% (active), the growth inhibition ([7]; at 1.2 µM) was -23% and the growth inhibition ([7]; at 3.7 µM) was 28%. The growth inhibition ([7]; at 11.0 µM) was 90% (active), the growth inhibition ([7]; at 33.0 µM) was 99% (active) and the growth inhibition ([7]; at 100.0 µM) was 99% (active). The growth inhibition ([8]; at 1.2 µM) was -14%, the growth inhibition ([8]; at 3.7 µM) was 11% and the growth inhibition ([8]; at 11.0 µM) was 83% (active). For the same compound, the growth inhibition ([8]; at 33.0 µM) was 98% (active), the growth inhibition ([8]; at 100.0 µM) was 97% (active) and the growth inhibition [9, 16] was 3%. For the same compound, the growth inhibition [9, 17] was 99% (active), the growth inhibition ([9]; at 50.0 µM) was 88.8% (active) and the growth inhibition ([10]; at 1.2 µM) was -24%. For the same compound, the growth inhibition ([10]; at 3.7 µM) was -6%, the growth inhibition ([10]; at 11.0 µM) was 89% (active) and the growth inhibition ([10]; at 33.0 µM) was 97% (active). For the same compound, the growth inhibition ([10]; at 100.0 µM) was 96% (active).

`O=C(O)CN(CCNC(=O)OCC1c2ccccc2-c2ccccc21)CCNC(=O)OCC1c2ccccc2-c2ccccc21` showed a growth inhibition ([11]; at 1.2 µM) of -1%, a growth inhibition ([11]; at 3.7 µM) of -4% and a growth inhibition ([11]; at 11.0 µM) of 2%. The growth inhibition ([11]; at 33.0 µM) was 71% (active), the growth inhibition ([11]; at 100.0 µM) was 94% (active) and the growth inhibition ([12]; at 1.2 µM) was 0%. It also gave a growth inhibition ([12]; at 3.7 µM) of 4%, a growth inhibition ([12]; at 11.0 µM) of 5% and a growth inhibition ([12]; at 33.0 µM) of 7%. The growth inhibition ([12]; at 100.0 µM) was 5%, the growth inhibition ([13]; at 1.2 µM) was -4% and the growth inhibition ([13]; at 3.7 µM) was -1%. The growth inhibition ([13]; at 11.0 µM) was 9%, the growth inhibition ([13]; at 33.0 µM) was 98% (active) and the growth inhibition ([13]; at 100.0 µM) was 95% (active). For the same compound, the growth inhibition ([14]; at 1.2 µM) was -3%, the growth inhibition ([14]; at 3.7 µM) was -9% and the growth inhibition [14, 16] was -21%. The growth inhibition ([14]; at 11.0 µM) was 11%, the growth inhibition ([14]; at 33.0 µM) was 97% (active) and the growth inhibition [14, 17] was 36%. The growth inhibition ([14]; at 50.0 µM) was 93.7% (active), the growth inhibition ([14]; at 100.0 µM) was 94% (active) and the growth inhibition ([1]; at 1.2 µM) was -3%. It also gave a growth inhibition ([1]; at 3.7 µM) of -5%, a growth inhibition [1, 16] of -10% and a growth inhibition ([1]; at 11.0 µM) of -3%. For the same compound, the growth inhibition ([1]; at 33.0 µM) was 98% (active), the growth inhibition [1, 17] was -6% and the growth inhibition ([1]; at 50.0 µM) was 95.3% (active). The growth inhibition ([1]; at 100.0 µM) was 96% (active), the growth inhibition ([2]; at 1.2 µM) was 0% and the growth inhibition ([2]; at 3.7 µM) was 1%. For the same compound, the growth inhibition ([2]; at 11.0 µM) was 34%, the growth inhibition ([2]; at 33.0 µM) was 98% (active) and the growth inhibition ([2]; at 100.0 µM) was 95% (active). For the same compound, the growth inhibition [3, 16] was -1%, the growth inhibition [3, 17] was -4% and the growth inhibition ([3]; at 50.0 µM) was 95.5% (active). It also gave a growth inhibition ([4]; at 1.2 µM) of -1%, a growth inhibition ([4]; at 3.7 µM) of 1% and a growth inhibition ([4]; at 11.0 µM) of 2%. For the same compound, the growth inhibition ([4]; at 33.0 µM) was 96% (active), the growth inhibition ([4]; at 100.0 µM) was 90% (active) and the growth inhibition [5, 16] was 3%. For the same compound, the growth inhibition [5, 17] was 15%, the growth inhibition ([5]; at 50.0 µM) was 93.5% (active) and the growth inhibition ([6]; at 1.2 µM) was -1%. For the same compound, the growth inhibition ([6]; at 3.7 µM) was 0%, the growth inhibition [6, 16] was -16% and the growth inhibition ([6]; at 11.0 µM) was 1%. For the same compound, the growth inhibition ([6]; at 33.0 µM) was 93% (active), the growth inhibition [6, 17] was -9% and the growth inhibition ([6]; at 50.0 µM) was 95% (active). For the same compound, the growth inhibition ([6]; at 100.0 µM) was 94% (active), the growth inhibition ([7]; at 1.2 µM) was -3% and the growth inhibition ([7]; at 3.7 µM) was -3%. The growth inhibition ([7]; at 11.0 µM) was 75% (active), the growth inhibition ([7]; at 33.0 µM) was 98% (active) and the growth inhibition ([7]; at 100.0 µM) was 95% (active). For the same compound, the growth inhibition ([15]; at 1.2 µM) was -1%, the growth inhibition ([15]; at 3.7 µM) was -3% and the growth inhibition ([15]; at 11.0 µM) was 11%. For the same compound, the growth inhibition ([15]; at 33.0 µM) was 98% (active), the growth inhibition ([15]; at 100.0 µM) was 96% (active) and the growth inhibition ([8]; at 1.2 µM) was 0%. The growth inhibition ([8]; at 3.7 µM) was -1%, the growth inhibition ([8]; at 11.0 µM) was 9% and the growth inhibition ([8]; at 33.0 µM) was 97% (active). For the same compound, the growth inhibition ([8]; at 100.0 µM) was 94% (active), the growth inhibition [9, 16] was 3% and the growth inhibition [9, 17] was 62%. For the same compound, the growth inhibition ([9]; at 50.0 µM) was 95.1% (active), the growth inhibition ([10]; at 1.2 µM) was -2% and the growth inhibition ([10]; at 3.7 µM) was -2%. For the same compound, the growth inhibition ([10]; at 11.0 µM) was 4%, the growth inhibition ([10]; at 33.0 µM) was 95% (active) and the growth inhibition ([10]; at 100.0 µM) was 94% (active).
